# How the values were obtained:
# Assay in all cases: PBM binding z-score (relative to random genomic background probes); higher = stronger binding; sequences stand for … in GC…GCGATTGACAGCGTAGAATGAAGG
# [1] = test system: FXR:RXRa (NR concentration 270 nM, RXRa partner concentration 90 nM)
# How it was run: (§1)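 On custom Agilent 4×180K arrays, double-stranded probes with 34-nt variable regions carried direct-repeat seeds, single-nucleotide variants, half-site ablations or random human genomic background. Ligand-free nuclear receptor dimers were applied for 1 h, and binding was read with antibodies against each partner (one per run). Binding z-scores come from regression-normalized fluorescence, with the random background probes as reference.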
# [2] = test system: LXRa homodimer (NR concentration 270 nM)
# How it was run: as §1
# [3] = test system: LXRb homodimer (NR concentration 270 nM)
# How it was run: as §1
# [4] = test system: PPARg:RXRa (NR concentration 180 nM, RXRa partner concentration 90 nM)
# How it was run: as §1
# [5] = test system: PPARg:RXRa 270nM:90nM, anti-RXR (NR concentration 270 nM, RXRa partner concentration 90 nM)
# How it was run: as §1
# [6] = test system: PPARg:RXRa 30nM:10nM, anti-RXR (NR concentration 30 nM, RXRa partner concentration 10 nM)
# How it was run: as §1
# [7] = test system: PPARg:RXRa 90nM:30nM, anti-RXR (NR concentration 90 nM, RXRa partner concentration 30 nM)
# How it was run: as §1
# [8] = test system: PPARg:RXRa DBDmut IVT, anti-RXR (DBD mutation: RXRa K156A/R161A, NR concentration 270 nM, RXRa partner concentration 90 nM)
# How it was run: as §1
sequence,measurement,setting,value
TAGCCTAGGTCATTCAGGGGCCAGCATAGAAAGC,PBM binding z-score,[1],4.87
same,PBM binding z-score,[2],0.45
same,PBM binding z-score,[3],0.706
same,PBM binding z-score,[4],2.37
same,PBM binding z-score,[5],2.62
same,PBM binding z-score,[6],0.723
same,PBM binding z-score,[7],1.28
same,PBM binding z-score,[8],2.03
CCTAGTTGGTCAAGGTCACATACGCTATAGGTAC,PBM binding z-score,[1],3.98
same,PBM binding z-score,[2],1.97
same,PBM binding z-score,[3],1.23
same,PBM binding z-score,[4],3.3
same,PBM binding z-score,[5],3.43
same,PBM binding z-score,[6],1.17
same,PBM binding z-score,[7],2.91
same,PBM binding z-score,[8],2.23
TATTCAGGGTCAAAGGCCAGAGTACGAATGTCGA,PBM binding z-score,[1],7.57
same,PBM binding z-score,[2],5.36
same,PBM binding z-score,[3],5.04
same,PBM binding z-score,[4],8.53
same,PBM binding z-score,[5],7.7
same,PBM binding z-score,[6],6.15
same,PBM binding z-score,[7],7.42
same,PBM binding z-score,[8],2.47
GCATATAGGTAATACAAGGTCAAAGTCCGATTGT,PBM binding z-score,[1],3.47
same,PBM binding z-score,[2],9.94
same,PBM binding z-score,[3],1.42
same,PBM binding z-score,[4],2.69
same,PBM binding z-score,[5],3.32
same,PBM binding z-score,[6],1.39
same,PBM binding z-score,[7],2.9
same,PBM binding z-score,[8],4.1
ATATGTAGGTTAACTGGGGTCATTCAGACTAGGC,PBM binding z-score,[1],5.59
same,PBM binding z-score,[2],5.57
same,PBM binding z-score,[3],1.43
same,PBM binding z-score,[4],7.58
same,PBM binding z-score,[5],6.61
same,PBM binding z-score,[6],4.49
same,PBM binding z-score,[7],6.42
same,PBM binding z-score,[8],7.59
GCTAGTTGGTCAGTAAAAGGTGACACACCGGTCG,PBM binding z-score,[1],0.000592
same,PBM binding z-score,[2],-0.18
same,PBM binding z-score,[3],-0.568
same,PBM binding z-score,[4],0.834
same,PBM binding z-score,[5],1.59
same,PBM binding z-score,[6],-0.104
same,PBM binding z-score,[7],1.02
same,PBM binding z-score,[8],0.643
ATATGTAGGTTATCTGGGGTCATTCAGACTAGGC,PBM binding z-score,[1],6.16
same,PBM binding z-score,[2],8.86
same,PBM binding z-score,[3],2.41
same,PBM binding z-score,[4],6.31
same,PBM binding z-score,[5],5.84
same,PBM binding z-score,[6],3.28
same,PBM binding z-score,[7],5.32
same,PBM binding z-score,[8],7.21
CGTCAAACTTCAACTAAGGTAACGTAAAGCACGC,PBM binding z-score,[1],0.562
same,PBM binding z-score,[2],0.473
same,PBM binding z-score,[3],0.584
same,PBM binding z-score,[4],0.587
same,PBM binding z-score,[5],0.064
same,PBM binding z-score,[6],0.351
same,PBM binding z-score,[7],0.111
same,PBM binding z-score,[8],0.0564
TCGCCTAGGTCATGGGCCAGTATACCACGCGAAC,PBM binding z-score,[1],4.68
same,PBM binding z-score,[2],0.142
same,PBM binding z-score,[3],-0.146
same,PBM binding z-score,[4],3.52
same,PBM binding z-score,[5],3.4
same,PBM binding z-score,[6],1.9
same,PBM binding z-score,[7],2.9
same,PBM binding z-score,[8],1.88
GCTGCTAGGTCAACTGATGGTCATCTAAAGCTCG,PBM binding z-score,[1],4.19
same,PBM binding z-score,[2],0.86
same,PBM binding z-score,[3],0.134
same,PBM binding z-score,[4],2.92
same,PBM binding z-score,[5],3.32
same,PBM binding z-score,[6],0.892
same,PBM binding z-score,[7],2.34
same,PBM binding z-score,[8],5.18
TCTAGTGGGTCAAAGGTCACACACTCGAAATGCG,PBM binding z-score,[1],7.63
same,PBM binding z-score,[2],3.93
same,PBM binding z-score,[3],1.59
same,PBM binding z-score,[5],11.1
same,PBM binding z-score,[6],12.2
same,PBM binding z-score,[7],12.6
same,PBM binding z-score,[8],7.68

# — the supplement of paper PMC6555819
